# The sample as a whole holds a higher share of the strongest signals than the screen did.
# What was measured:
# Experiment in all cases: glycan array binding signal (z-score within array); higher = stronger binding
# Conditions in all cases: glycan notation: IUPAC condensed, linker removed
# Fuc(a1-2)Gal = target: Fuc(a1-2)Gal
# Outline: (§1)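 The binding signal is a Z-score computed within each array. Data were drawn from 3228 arrays in the Consortium for Functional Glycomics database, restricted to those with a known protein sequence. Scores were averaged over arrays of the same protein sequence at different concentrations or buffers, and over linkers, and negative values can be taken as non-binding.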
# [1] = target: Fuc(a1-2)Gal(b1-3)GlcNAc(b1-3)[Fuc(a1-2)Gal(b1-3)GlcNAc(b1-6)]GalNAc
# Outline: as §1
# [2] = target: Fuc(a1-2)Gal(b1-4)GlcNAc(b1-3)Gal(b1-4)GlcNAc(b1-2)Man(a1-3)[Fuc(a1-2)Gal(b1-4)GlcNAc(b1-3)Gal(b1-4)GlcNAc(b1-2)Man(a1-6)]Man(b1-4)GlcNAc(b1-4)GlcNAc
# Outline: as §1
# [3] = target: Fuc(a1-2)[Gal(a1-3)]Gal(b1-4)[Fuc(a1-3)]Glc
# Outline: as §1
# [4] = target: Fuc(a1-3)[Gal(b1-4)]GlcNAc(b1-2)Man(a1-3)[Fuc(a1-3)[Gal(b1-4)]GlcNAc(b1-2)Man(a1-6)]Man(b1-4)GlcNAc(b1-4)[Fuc(a1-6)]GlcNAc
# Outline: as §1
# [5] = target: Fuc(a1-3)[Gal(b1-4)]GlcNAc(b1-6)[Gal(b1-3)GlcNAc(b1-3)]Gal(b1-4)Glc
# Outline: as §1
# [6] = target: Fuc(a1-3)[GalNAc(b1-4)]GlcNAc
# Outline: as §1
# Fuc(a1-4)GlcNAc = target: Fuc(a1-4)GlcNAc
# Outline: as §1
# [7] = target: Gal(a1-3)Gal(b1-3)GlcNAc(b1-2)Man
# Outline: as §1
# [8] = target: Gal(a1-3)Gal(b1-3)GlcNAc(b1-6)GalNAc
# Outline: as §1
# [9] = target: Gal(a1-3)Gal(b1-4)GlcNAc(b1-6)GalNAc
# Outline: as §1
# [10] = target: Gal(a1-4)Gal(b1-3)GlcNAc(b1-2)Man(a1-3)[Gal(a1-4)Gal(b1-3)GlcNAc(b1-2)Man(a1-6)]Man(b1-4)GlcNAc(b1-4)GlcNAc
# Outline: as §1
# [11] = target: Gal(b1-3)GlcNAc(b1-2)[Gal(b1-3)GlcNAc(b1-6)]Man(a1-6)[Gal(b1-3)GlcNAc(b1-2)Man(a1-3)]Man(b1-4)GlcNAc(b1-4)GlcNAc
# Outline: as §1
# Gal(b1-4)GlcNAc(b1-2)Man = target: Gal(b1-4)GlcNAc(b1-2)Man
# Outline: as §1
# [12] = target: Gal(b1-4)GlcNAc(b1-2)Man(a1-6)Man(b1-4)GlcNAc(b1-4)GlcNAc
# Outline: as §1
# [13] = target: Gal(b1-4)GlcNAc(b1-2)Man(a1-6)[Man(a1-3)]Man(b1-4)GlcNAc(b1-4)GlcNAc
# Outline: as §1
# [14] = target: Gal(b1-4)GlcNAc(b1-2)[Gal(b1-4)GlcNAc(b1-6)]Man(a1-6)[GlcNAc(b1-4)][Gal(b1-4)GlcNAc(b1-2)[Gal(b1-4)GlcNAc(b1-4)]Man(a1-3)]Man(b1-4)GlcNAc(b1-4)[Fuc(a1-6)]GlcNAc
# Outline: as §1
# [15] = target: Gal(b1-4)GlcNAc(b1-3)Gal(b1-3)GlcNAc
# Outline: as §1
# [16] = target: Gal(b1-4)GlcNAc(b1-3)Gal(b1-4)GlcNAc(b1-2)[Gal(b1-4)GlcNAc(b1-3)Gal(b1-4)GlcNAc(b1-6)]Man(a1-6)[Gal(b1-4)GlcNAc(b1-3)Gal(b1-4)GlcNAc(b1-2)Man(a1-3)]Man(b1-4)GlcNAc(b1-4)GlcNAc
# Outline: as §1
# [17] = target: Gal(b1-4)GlcNAc(b1-3)Gal(b1-4)GlcNAc(b1-3)Gal(b1-4)GlcNAc(b1-2)Man(a1-3)[Gal(b1-4)GlcNAc(b1-3)Gal(b1-4)GlcNAc(b1-3)Gal(b1-4)GlcNAc(b1-2)Man(a1-6)]Man(b1-4)GlcNAc(b1-4)[Fuc(a1-6)]GlcNAc
# Outline: as §1
# [18] = target: Gal(b1-4)GlcNAc(b1-3)Gal(b1-4)GlcNAc(b1-3)Gal(b1-4)GlcNAc(b1-2)[Gal(b1-4)GlcNAc(b1-3)Gal(b1-4)GlcNAc(b1-3)Gal(b1-4)GlcNAc(b1-6)]Man(a1-6)[Gal(b1-4)GlcNAc(b1-3)Gal(b1-4)GlcNAc(b1-3)Gal(b1-4)GlcNAc(b1-2)Man(a1-3)]Man(b1-4)GlcNAc(b1-4)[Fuc(a1-6)]GlcNAc
# Outline: as §1
# [19] = target: Gal(b1-4)GlcNAc(b1-3)Gal(b1-4)GlcNAc(b1-3)Gal(b1-4)GlcNAc(b1-3)Gal(b1-4)GlcNAc(b1-3)Gal(b1-4)GlcNAc(b1-2)Man(a1-3)[Gal(b1-4)GlcNAc(b1-3)Gal(b1-4)GlcNAc(b1-3)Gal(b1-4)GlcNAc(b1-3)Gal(b1-4)GlcNAc(b1-3)Gal(b1-4)GlcNAc(b1-2)Man(a1-6)]Man(b1-4)GlcNAc(b1-4)GlcNAc
# Outline: as §1
# [20] = target: Gal(b1-4)GlcNAc(b1-3)Gal(b1-4)GlcNAc(b1-6)[Gal(b1-3)]GalNAc
# Outline: as §1
# [21] = target: Gal(b1-4)GlcNAc(b1-3)Gal(b1-4)[Fuc(a1-3)]GlcNAc(b1-3)Gal(b1-4)[Fuc(a1-3)]GlcNAc
# Outline: as §1
binder,measurement,setting,value
SP15308F-bth-333-19-333 (Bacteroides thetaiotaomicron) (protein) SCNNEWESEQYVQMVSFKAPVNAQGVTPIYIRYKPEGKVTYQLPLIVSGSTMNSKDLNVHVGLDLDTLDVLNVEHFGSRKELFFKPLENKYYEFPETVQIPAGECTSLLPIDFALKDLDQVDKWVLPLAIQSNDPSHNYQANPRKFYRRAMLRISPFNDYSGQYSATAYKVYFKGNEKEAIVPEYHTSYVIDDKTIFFYAGLIDIDRLDRKYYKIKFEFTEEKIDLQTRKLKISSDNEDINLVVKGQPSYTVEEEMDATRPYLKHIYVTINNLEYEFTDYTSVPGYPLEYVVKGSLTMERKINTQIPDEDQAIEW,glycan array binding signal (z-score),Fuc(a1-2)Gal,-0.518
same,glycan array binding signal (z-score),[1],0.606
same,glycan array binding signal (z-score),[2],3.55
same,glycan array binding signal (z-score),[3],-0.455
same,glycan array binding signal (z-score),[4],-0.717
same,glycan array binding signal (z-score),[5],0.652
same,glycan array binding signal (z-score),[6],6.34
same,glycan array binding signal (z-score),Fuc(a1-4)GlcNAc,7.35
same,glycan array binding signal (z-score),[7],0.13
same,glycan array binding signal (z-score),[8],-1.04
same,glycan array binding signal (z-score),[9],-0.976
same,glycan array binding signal (z-score),[10],-1.15
same,glycan array binding signal (z-score),[11],0.375
same,glycan array binding signal (z-score),Gal(b1-4)GlcNAc(b1-2)Man,2.88
same,glycan array binding signal (z-score),[12],-1.02
same,glycan array binding signal (z-score),[13],-0.531
same,glycan array binding signal (z-score),[14],0.062
same,glycan array binding signal (z-score),[15],-0.026
same,glycan array binding signal (z-score),[16],-0.769
same,glycan array binding signal (z-score),[17],1.45
same,glycan array binding signal (z-score),[18],0.279
same,glycan array binding signal (z-score),[19],3.23
same,glycan array binding signal (z-score),[20],-0.045
same,glycan array binding signal (z-score),[21],0.753
